Data: PubChem BioAssay AID1159580 (chemical genetic matrix, 2015)
Screen size: about 5,500 compounds; about 2,000 (36%) were called active. Another 18% or so got no clear call; they are omitted. No stated cut-off is given here; in the data, active means normalized growth mostly below about 0.91 (no sharp cut-off); inconclusive means no clear call, values can overlap the other calls; inactive means mostly above about 0.92. The list shows a part of the results.

Experiment: chemical genetic growth profiling, strain panel (AID 1159580);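 further: tested at 20 µM; growth read once vehicle control cultures reached saturation at 30 °C; 1 = growth at the plate median or of vehicle wells; lower values mean less growth of the strain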
Conditions: S. cerevisiae deletion strains, growth OD

Measured: normalized growth

CC(=O)Oc1ccccc1C(=O)O
inactive: locus YAL021C, strain ccr4, hits give low values 0.993 | locus YAL026C, strain drs2, hits give low values 1 | locus YAL030W, strain snc1, hits give low values 1 | locus YAL040C, strain CLN3, hits give low values 0.996 | locus YBL061C, strain skt5, hits give low values 0.989 | locus YBR009C, strain hhf1, hits give low values 1.03 | locus YBR023C, strain chs3, hits give low values 1 | locus YBR171W, strain sec66, hits give low values 0.985 | locus YBR231C, strain swc5, hits give low values 1.01 | locus YBR279W, strain paf1, hits give low values 0.992 | locus YCL011C, strain gbp2, hits give low values 1 | locus YCL016C, strain dcc1, hits give low values 0.983 | locus YCL061C, strain MRC1 (second series), hits give low values 1 | locus YCL069W, strain vba3, hits give low values 1 | locus YCR088W, strain abp1, hits give low values 0.989 | locus YDL005C, strain med2, hits give low values 0.985 | locus YDL040C, strain nat1, hits give low values 0.996 | locus YDR001C, strain nth1, hits give low values 0.995 | locus YDR069C, strain doa4, hits give low values 1.01 | locus YDR137W, strain rgp1, hits give low values 1 | locus YDR150W, strain NUM1, hits give low values 0.992 | locus YDR159W, strain sac3, hits give low values 0.938 | locus YDR195W, strain ref2 1 | locus YDR297W, strain sur2, hits give low values 1.01 | locus YDR334W, strain swr1, hits give low values 0.991 | locus YDR335W, strain msn5, hits give low values 1.03 | locus YDR392W, strain spt3, hits give low values 0.906 | locus YEL003W, strain gim4, hits give low values 1.01 | locus YEL037C, strain rad23, hits give low values 0.998 | locus YEL061C, strain CIN8 (second series), hits give low values 0.996 | locus YER002W, strain NOP16, hits give low values 0.988 | locus YER015W, strain faa2, hits give low values 1.01 | locus YER016W, strain bim1, hits give low values 0.977 | locus YER111C, strain swi4, hits give low values 0.985 | locus YER155C, strain BEM2 (second series), hits give low values 0.996 | locus YFR010W, strain ubp6, hits give low values 1.09 | locus YGL167C, strain pmr1, hits give low values 1 | locus YGL173C, strain kem1, hits give low values 1 | locus YGL227W, strain vid30, hits give low values 0.989 | locus YGL240W, strain doc1, hits give low values 1 | locus YGL253W, strain hxk2, hits give low values 1.03 | locus YHR013C, strain ard1, hits give low values 0.969 | locus YHR027C, strain rpn1, hits give low values 1.02 | locus YHR030C, strain SLT2, hits give low values 1.03 | locus YHR079C, strain IRE1, hits give low values 1.04 | locus YHR142W, strain chs7, hits give low values 1.01 | locus YJL092W, strain hpr5, hits give low values 1 | locus YJL095W, strain BCK1 (second series), hits give low values 0.989 | locus YJL095W, strain BCK1, hits give low values 1.05 | locus YJL115W, strain asf1, hits give low values 0.988 | locus YJL129C, strain trk1, hits give low values 0.995 | locus YJL154C, strain vps35, hits give low values 0.989 | locus YJL164C, strain tpk1, hits give low values 0.999 | locus YJL166W, strain qcr8, hits give low values 1.01 | locus YJL187C, strain SWE1, hits give low values 0.987 | locus YJR066W, strain TOR1, hits give low values 0.978 | locus YKL160W, strain elf1, hits give low values 0.971 | locus YKR026C, strain gcn3, hits give low values 0.994 | locus YKR091W, strain srl3, hits give low values 1 | locus YLL001W, strain dnm1, hits give low values 0.974 | locus YLL026W, hits give low values 0.992 | locus YLL041C, strain sdh2, hits give low values 0.983 | locus YLR027C, strain aat2, hits give low values 1.01 | locus YLR113W, strain HOG1, hits give low values 1.01 | locus YLR221C, strain rsa3, hits give low values 0.996 | locus YLR258W, strain gsy2, hits give low values 0.997 | locus YLR262C, strain YPT6 (second series), hits give low values 0.984 | locus YLR320W, strain mms22, hits give low values 0.975 | locus YLR342W, strain FKS1, hits give low values 0.997 | locus YLR357W, strain rsc2, hits give low values 0.964 | locus YLR370C, strain arc18, hits give low values 1 | locus YLR384C, strain iki3, hits give low values 0.971 | locus YML120C, strain ndi1, hits give low values 1.02 | locus YMR058W, strain fet3, hits give low values 1 | locus YMR125W, strain sto1, hits give low values 0.997 | locus YMR129W, hits give low values 0.985 | locus YMR205C, strain PFK2, hits give low values 1.02 | locus YMR231W, strain pep5, hits give low values 0.994 | locus YNL071W, strain lat1, hits give low values 0.998 | locus YNL153C, strain GIM3, hits give low values 0.994 | locus YNL175C, strain NOP13, hits give low values 0.989 | locus YNL183C, strain NPR1, hits give low values 0.997 | locus YNL197C, strain WHI3, hits give low values 0.995 | locus YNL209W, strain ssb2, hits give low values 1.02 | locus YNL224C, strain SQS1, hits give low values 0.988 | locus YNL248C, strain rpa49, hits give low values 0.956 | locus YNL322C, strain KRE1 (second series), hits give low values 0.966 | locus YNR049C, strain mso1, hits give low values 1 | locus YOR001W, strain rrp6, hits give low values 1.02 | locus YOR070C, strain gyp1, hits give low values 0.998 | locus YOR080W, strain dia2, hits give low values 1 | locus YOR083W, strain WHI5 (second series), hits give low values 1.01 | locus YOR083W, strain WHI5, hits give low values 0.929 | locus YOR106W, strain vam3, hits give low values 0.994 | locus YOR231W, strain MKK1, hits give low values 1.06 | locus YOR265W, strain rbl2, hits give low values 1.02 | locus YOR270C, strain vph1, hits give low values 1.04 | locus YOR290C, strain snf2, hits give low values 0.989 | locus YPL051W, strain arl3, hits give low values 1 | locus YPL055C, strain LGE1, hits give low values 0.969 | locus YPL078C, strain atp4, hits give low values 0.984 | locus YPL106C, strain sse1, hits give low values 0.976 | locus YPL240C, strain hsp82, hits give low values 1 | locus YPL241C, strain CIN2, hits give low values 0.999 | locus YPL256C, strain CLN2, hits give low values 1.03
